Compound activity from PubChem.
In the library only some 21% were active in any assay of this set; here they are far more common.
DT40 TDP1 CPT – qHTS for Inhibitors of human tyrosyl-DNA phosphodiesterase 1 (TDP1): qHTS in cells in presence of CPT. 420,000 tested, 12% active. AID 686979, 2013. chicken DT40 Tdp1-/-;hTDP1 cells + 20 nM CPT, ATP luminescence, 48 h. Potency, µM (doses to about 46.2 µM), inactives show top-dose activity change, negative = growth inhibition, hits mostly inhibitors; also: potency is read from the fitted curve at half-maximal effect; nearly all actives have a fitted effect of over 55% in size
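Chicken DT40 Tdp1-/- cells complemented with human TDP1, 400 cells/well, exposed to compounds plus 20 nM camptothecin for at least 48 h at 37 C; viability read as ATP content by CellTiter-Glo luminescence.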
TDP1 cell noCPT – qHTS for Inhibitors of human tyrosyl-DNA phosphodiesterase 1 (TDP1): qHTS in cells in absence of CPT. AID 686978, 2013. Potency, µM (doses to about 46.2 µM), inactives show at the highest dose activity change, negative = growth inhibition, most hits filed as inhibitors. DT40 Tdp1-/- hTDP1 cells, no CPT, ATP luminescence, 48 h. 420,000 tested, 15% active; also: potency is read from the fitted curve at half-maximal effect; nearly all actives have a fitted effect of over 55% in size
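Compound effects on proliferation are scored in DT40 Tdp1-/-;hTDP1 cells in the absence of CPT. ATP levels (CellTiter-Glo luminescence) are recorded after a ≥48 hr, 37 °C incubation.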
ELG1 repair inh – qHTS screen for small molecules that inhibit ELG1-dependent DNA repair in human embryonic kidney (HEK293T) cells expressing luciferase-tagged ELG1; HEK293T ELG1-luciferase reporter, luminescence, 16 h; DNA damage induced by 5-fluorouridine; Potency, µM (top dose mostly 46.1 µM), for the others: at the highest dose activity change, negative = inhibition, actives largely listed as inhibitors; 330,000 tested, 2.3% active; also: potency is read from the fitted curve at half-maximal effect; nearly all actives have a fitted effect of over 55% in size
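Luminescence from the luciferase reporter, measured 30 min after ONE-Glo reagent at room temperature, was the read-out. Beforehand, 2,000 cells per well were exposed for 16 hr at 37 °C to 5-fluorouridine together with compound or vehicle.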
RORg inh – qHTS for inhibitors of ROR gamma transcriptional activity; Potency, µM (titrated, usually from 53.6 µM), inactives show at the top dose activity change, negative = inhibition, actives largely listed as inhibitors; Nuclear receptor ROR-gamma (Mus musculus), P51450; Drosophila S2 Gal4-RORgamma UAS-luciferase reporter, 20 h; 310,000 tested, 5.4% active; AID 2551, 2010; also: potency is read from the fitted curve at half-maximal effect; nearly all actives have a fitted effect of over 60% in size
Target sequence (P51450 whole entry, looked up, the tested form may be a part): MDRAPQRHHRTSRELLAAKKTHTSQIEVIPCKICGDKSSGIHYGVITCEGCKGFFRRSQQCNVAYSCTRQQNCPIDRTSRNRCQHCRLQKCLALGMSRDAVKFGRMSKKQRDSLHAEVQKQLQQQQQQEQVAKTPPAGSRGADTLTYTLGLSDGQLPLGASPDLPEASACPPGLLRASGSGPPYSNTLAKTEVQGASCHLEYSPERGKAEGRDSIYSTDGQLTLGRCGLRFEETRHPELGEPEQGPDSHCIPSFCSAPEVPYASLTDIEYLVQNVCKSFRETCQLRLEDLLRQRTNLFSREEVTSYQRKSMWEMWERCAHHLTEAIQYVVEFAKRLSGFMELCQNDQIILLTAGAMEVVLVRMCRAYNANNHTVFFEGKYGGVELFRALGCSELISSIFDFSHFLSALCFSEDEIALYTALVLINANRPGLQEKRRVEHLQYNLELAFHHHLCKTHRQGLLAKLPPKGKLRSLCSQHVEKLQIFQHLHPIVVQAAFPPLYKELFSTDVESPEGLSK
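Using a luciferase readout, inhibitors were identified by reduced reporter activity in Drosophila cells coexpressing a copper-inducible Gal4–ROR gamma fusion and UAS-driven Photinus luciferase, incubated 20 hr after 700 uM copper sulfate.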
Gal4-VP16 FLuc – VP16 counterscreen qHTS for inhibitors of ROR gamma transcriptional activity; Drosophila S2 Gal4-VP16 UAS-luciferase, luminescence, 20 h; Potency, µM (doses to about 53.6 µM), without a hit: at the top dose activity, negative = inhibition, actives largely listed as inhibitors; 310,000 tested, 3.5% active; AID 2546, 2010;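 also: Gal4-VP16 expression switched on by copper sulfate through the metallothionein promoter; potency is read from the fitted curve at half-maximal effect; nearly all actives have a fitted effect of over 50% in size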
IL1B secr inh – qHTS for Inhibitors of Inflammasome Signaling: IL-1-beta AlphaLISA Primary Screen | activity change, % at 57.5 µM | 360,000 tested, 4.7% active | AID 743279, 2014 | THP-1 LPS/ATP IL-1B secretion, AlphaLISA, 16 h; hits give low values; in the data active = activity change below about -50%; inconclusive = mostly about -30% to -49%
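Secreted IL-1B measured by AlphaLISA bead assay after 16 h compound exposure of THP-1 cells; compounds (final up to 57.5 uM) added 1 h before LPS (250 ng/mL) and ATP (1.25 mM) stimulation; lower signal means less secretion.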
* marks the source's active call; other numbers are inactive results; ? = inconclusive; . = not tested or not shown; [ ] = remark or other dose. Unless noted, calls follow the shape of the dose curve; as a rule, active = well fitted curve in the direction sought with a large enough effect; inconclusive = small, poorly fitted or top-dose-only effect, or another doubt; inactive = no such curve, though single readings can be large; an effect the other way counts as inactive or inconclusive. % is scaled to controls: 0 for no effect and ±100 for the full control effect.

SMILES	DT40 TDP1 CPT	TDP1 cell noCPT	ELG1 repair inh	RORg inh	Gal4-VP16 FLuc	IL1B secr inh
COc1ccc(C(C(=O)NCC2CCCO2)N(C(=O)c2snc(C(N)=O)c2N)c2ccccc2C)cc1OC (stereo unspecified)	-21%	?	-21%	-16%	2%	-10
Cc1cc(OCC(=O)Nc2cc(-c3nc4ccccc4[nH]3)ccc2C)ccc1Cl	15µM*	7.3µM*	.	.	.	.
CCCn1c(SCc2nc(-c3ccc(OC)cc3OC)no2)nnc1-c1ccc(Cl)cc1	21µM*	26µM*	.	.	.	.
O=C(c1ccc2c(c1)N(Cc1ccc(F)cc1)C(=O)c1ccccc1S2(=O)=O)N1CCN(Cc2ccccc2)CC1	12µM*	8.2µM*	.	.	.	.
c1cncc(OC2CCN(Cc3ccc4c(c3)CN(Cc3ccc5c(c3)OCCO5)CCO4)CC2)c1	?	16µM*	.	.	.	.
COc1cccc(O)c1CN1CCC2(CC1)c1ccccc1[C@@H](NC(=O)c1ccsc1)[C@@H]2OC	17%[9.04 µM]	?	.	.	.	.
COC(=O)c1ccc(Cc2ccc(C(=O)OC)o2)o1	-14%	-5%	-10%	7%	6%	-4
O=C1/C(=C/c2cccnc2)CCc2c1[nH]c1ccccc21	18µM*	?	15%	12%	-6%	-103*
O=C(CSc1nnc(COc2ccc(Cl)cc2)o1)N1CCCC1	-29%	?	2%	-28%	22%	0
CCn1c(C2CC(=O)N(c3ccc(C)c(C)c3)C2)nc2ccccc21 (stereo unspecified)	?	18µM*	-3%	-10%	6%	-16
CN(Cc1cc(=O)n2ccsc2n1)c1ccccc1	-20%	?	0%	1%	?	15
CN(CCCC(=O)NCc1ccc2c(c1)OCO2)S(=O)(=O)c1ccc([N+](=O)[O-])cc1	?	23µM*	0%	27%	-13%	-3
CN(C)CCCNc1c2ccccc2nc2ccccc12	2.9µM*	2.6µM*	?	-39%	?	-103*
O=C(NC(=S)Nc1ccc(N2CCN(C(=O)c3ccccc3)CC2)cc1)c1cccs1	?	26µM*	13µM*	5.6µM*	?	-60*
COc1ccc(NC(=O)C(=O)c2cn(CC(=O)N3CCCC3)c3ccccc23)cc1	0.41µM*	0.23µM*	?	19%	22%	125
NC(=O)C1(Nc2ccc(-c3ccc(Cl)cc3)cc2)CCCC1	16µM*	?	.	.	.	5
COCCn1c(C)cc(C(=O)CSc2n[nH]c(N)n2)c1C	-26%	0%	?	36%	-9%	12
COc1ccc(CNC(=O)CN2N=C(c3ccccc3)CCC2=O)c(OC)c1	-22%	?	.	.	.	.
COc1cc(/C=C(\C#N)c2nc3ccccc3[nH]2)cc(Br)c1OCc1ccccc1	18µM*	21µM*	?	?	?	-18
Cc1cc(NC(=O)N2CCC(CN3CCOCC3)CC2)ccc1Br	?	-6%	.	.	.	.
CCC(=O)N(C)C[C@@H]1Oc2ncc(Br)cc2C(=O)N([C@H](C)CO)C[C@H]1C	-3%	-11%	.	.	.	42
O=C(Nc1nc(-c2ccc(S(=O)(=O)N3CCCC3)cc2)cs1)C1COc2ccccc2O1 (stereo unspecified)	9.2µM*	7.3µM*	?	13%	1%	-29
